# Assay outcomes deposited in PubChem BioAssay by The Scripps Research Institute Molecular Screening Center.
# CHO-K1 Ca antag = counter-screen for M1 antagonists: effect in parental CHO-K1 cells; 360,000 compounds, 0.6% hits; ATP-induced calcium, Fluo-8 fluorescence; inhibition, % at 3 µM; AID 602250;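 active means inhibition above a per-plate cutoff, the plate's mean sample inhibition plus 3 SD, cut at about 24% in these data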;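 further: 0% = DMSO plus EC80 ATP and 100% = DMSO alone without ATP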
# CHRM1 antagonist = human M1 muscarinic receptor antagonists, primary screen, CHO-K1 cells, Fluo-8 calcium fluorescence, 1536-well; CHO-K1 hM1, ACh EC80 antagonist; inhibition, % at 3 µM; 360,000 compounds, 1.3% hits;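 active means percent inhibition above its own plate's cutoff, namely the mean of that plate's compound wells plus 3 SD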;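 further: peak over basal fluorescence ratio during 140 s after agonist addition; 0% = ACh EC80 plus DMSO and 100% = DMSO alone without agonist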
# Target sequence (P11229 whole entry, looked up): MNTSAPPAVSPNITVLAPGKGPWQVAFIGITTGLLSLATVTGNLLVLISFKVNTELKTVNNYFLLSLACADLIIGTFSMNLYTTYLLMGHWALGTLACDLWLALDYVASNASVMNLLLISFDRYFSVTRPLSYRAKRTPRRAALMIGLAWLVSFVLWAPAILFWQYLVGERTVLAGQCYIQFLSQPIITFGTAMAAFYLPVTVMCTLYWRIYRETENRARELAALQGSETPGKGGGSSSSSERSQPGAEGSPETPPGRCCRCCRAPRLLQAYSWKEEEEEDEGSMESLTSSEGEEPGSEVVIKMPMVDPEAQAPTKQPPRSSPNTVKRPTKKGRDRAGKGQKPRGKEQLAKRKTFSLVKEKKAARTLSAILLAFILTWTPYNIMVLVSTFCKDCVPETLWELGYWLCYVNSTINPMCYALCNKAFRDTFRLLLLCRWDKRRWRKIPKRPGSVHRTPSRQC
# CHO-K1 Ca PAM = nonselective calcium activators in parental CHO-K1 cells, primary screen, counter-screen for M1 PAM project, cell-based, Fluo-8 calcium fluorescence, full deck, 1536-well. ATP EC20; 0% at ATP EC20, 100% at ATP max. activation, % at 3 µM. 360,000 compounds, 0.02% hits. AID 602247, 2012;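 active means activation above the run cutoff, the mean activation of all test compounds plus 3 SD, cut at about 40% in these data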;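 further: peak over basal fluorescence ratio in a 140 s read after ATP addition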
# CHO-K1 Ca ag = counter-screen for M1 agonists: effect in parental CHO-K1 cells; Fluo-8 calcium fluorescence; scaled to maximal ATP response, vehicle zero; 360,000 compounds, 0.48% hits; AID 602248, 2012; activation, % at 3 µM; in the data active means activation above about 15%;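 further: untransfected CHO-K1 host cells lacking M1 receptor as counterscreen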
# CHRM1 agonist = human M1 muscarinic receptor agonists, primary screen, Fluo-8 calcium fluorescence, CHO-K1 cells, HTS; 360,000 compounds, 0.33% hits; AID 588814, 2011; activation, % at 3 µM; CHO-K1 hM1, agonist mode; 0% DMSO, 100% acetylcholine EC100; Muscarinic acetylcholine receptor M1 (Homo sapiens), P11229;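 active means activation above the run's mean compound activation plus 3 SD, cut at about 16% in these data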;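 further: peak over basal fluorescence ratio within a 140 s kinetic read after compound addition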
# CHRM1 PAM = human M1 muscarinic receptor positive allosteric modulators, primary screen, CHO-K1 cells, Fluo-8 calcium fluorescence, 1536-well. Muscarinic acetylcholine receptor M1 (Homo sapiens), P11229. CHO-K1 hM1, ACh EC20; 0% = ACh EC20, 100% = maximal ACh. activation, % at 3 µM. 360,000 compounds, 0.088% hits. AID 588819, 2011; in the data active means activation above about 19%, passing the limit was not always enough
# Numbers without * were called inactive; . = no result given. Only some compounds are listed: those with a hit (about 2.3% of all), similar ones and a draw of the others.
SMILES,CHO-K1 Ca antag,CHRM1 antagonist,CHO-K1 Ca PAM,CHO-K1 Ca ag,CHRM1 agonist,CHRM1 PAM
Cc1ccc(Cl)cc1N1CCN(C(=O)C2CCN(S(=O)(=O)c3cccnc3)CC2)CC1,16,18,-9,8,2,-7
Cc1nn(C)cc1CN1CCCC(C(=O)c2ccc(-c3ccccc3)c(F)c2)C1 (stereo not given),12,52*,15,26*,-9,-26
CCN1CCN(c2ncc(C(=O)Nc3c(F)cc(F)cc3Br)c3ccccc23)CC1,-8,28,20,2,-4,-18
COc1ccccc1C(=O)N(CCC1CCCN1C)c1nc2ccccc2s1 (stereo not given),-10,51*,2,6,-3,-23
CCSc1nnc(NC(=O)c2ccccc2C)s1,-7,53*,13,1,-6,-12
Cc1cc(OCCCCN2C(=O)NC(C)(C)C2=O)ccc1[N+](=O)[O-],-5,8,-4,17*,-2,-10
CC1(C(=O)NC(=S)NNC(=O)c2ccncc2)CCCCC1,5,2,1,28*,39*,-9
CCOC(=O)C1(Cc2ccc(OC)cc2)CCN(S(C)(=O)=O)CC1,-11,1,6,1,-2,4
COc1cc(F)ccc1-c1csc(C(O)c2ccccc2)n1 (stereo not given),-14,-4,17,0,-6,-3
O=C(Nc1ccncc1)c1ccc2c(c1)C(=O)N(C1CCCCC1)C2=O,17,35*,12,9,6,-15
COc1ccc(OCCNC(=O)c2cccc(Oc3ccc(C(F)(F)F)cc3[N+](=O)[O-])c2)cc1,25*,6,-15,0,-6,-10
COc1ccc(NC2=NCC(=O)N2Cc2cccs2)cc1,-13,-12,21,0,0,9
CN1CCN(C(=O)CN(C2CCCCC2)S(=O)(=O)c2ccc(Br)cc2)CC1,-9,2,18,5,18*,-2
CCOC(=O)C1=CCN(S(=O)(=O)c2ccccc2Cl)C1c1ccc(Cl)c(Cl)c1 (stereo not given),8,14,7,1,-6,-12
Cc1cc(Oc2ccccc2)nc(-c2ccccc2)n1,-36,-10,6,-1,-4,9
O=C(Nc1cccc(S(=O)(=O)N2CCOCC2)c1)c1cc(S(=O)(=O)N2CCOCC2)c(Cl)cc1Cl,-1,36*,-18,10,-1,-12
Cc1ccc(Cl)cc1-c1cc(C(=O)NCc2cc(C(F)(F)F)cc(C(F)(F)F)c2)[nH]n1,-3,47*,11,1,-3,-24
CC(C)C(=O)Nc1ccc(NC(=S)NC(=O)c2ccc([N+](=O)[O-])cc2)cc1,0,1,8,4,-2,-3
CC(C)(C)OC(=O)CNC(=O)c1[nH]cnc1C(=O)NCC(=O)OCc1ccccc1,15,35*,-12,10,-2,-16
CCOC(=O)N1CCC(NC(=O)c2cc(S(=O)(=O)N3CCCC3)cn2C)CC1,26*,2,-8,0,-1,2
CC1CCCCN1Cc1c(O)ccc2c(=O)c(-c3nc4ccccc4s3)c(N)oc12 (stereo not given),4,-8,12,0,-9,10
CC1CCCN(C(=O)N2c3ccccc3Sc3ccccc32)C1 (stereo not given),-3,3,4,0,-8,-10
Nc1cccc(NP(=O)(c2ccccc2)c2ccccc2)c1,-2,-7,18,1,-2,6
OC(c1ccc(Cl)cc1)c1ncc(-c2ccc(Oc3ccccc3)cc2)[nH]1 (stereo not given),10,-3,7,0,-2,1
N#CC1(NC(=O)COc2ccccc2[N+](=O)[O-])CCCCC1,-8,37*,-8,1,-6,-15
SMILES,CHO-K1 Ca antag,CHRM1 antagonist,CHO-K1 Ca PAM,CHO-K1 Ca ag,CHRM1 agonist,CHRM1 PAM
CCOc1ccc(S(=O)(=O)NCCC(=O)OCC(=O)NC(=O)c2cccn2C)cc1,-4,-26,1,0,0,9
COc1ccc(S(=O)(=O)NNC(=O)C23CC4CC(CC(C4)C2)C3)cc1[N+](=O)[O-],8,10,24,1,-4,1
COc1cccc2cc(C(=O)NCc3ccccc3Cl)c(=O)oc12,6,-8,11,15*,-1,9
Cc1ccc(NC(=O)/C(=C\c2ccc([N+](=O)[O-])cc2)NC(=O)c2ccccc2)cc1,0,0,6,0,-3,2
O=C(OCc1cccc([N+](=O)[O-])c1)c1ccc[nH]c1=O,-5,-4,4,0,-2,8
Cc1ccc(N2C(=O)CC(NNc3nc4ccccc4s3)C2=O)cc1 (stereo not given),11,3,15,17*,-5,5
COc1ccc(C(=O)/C=C2/C(=O)Nc3ccccc32)cc1OC,-8,33*,2,2,18*,24
O=C(CSc1nnc(Cn2nnc3ccccc32)o1)Nc1cccc(Cl)c1,-14,0,3,4,0,6
Cc1cccc(OCC(=O)Nc2ccc3oc(=O)ccc3c2)c1,3,3,-10,19*,8,1
COc1ccccc1C(=O)Nc1ccnn1C1CCN(CCCC2CCCC2)CC1,-8,12,0,1,-5,-11
Cc1cc(C)nc(/N=C(\N)N(Cc2ccccc2)Cc2ccccc2)n1,18,100*,-15,4,-14,-33
Nc1nc(N)c2cc([N+](=O)[O-])ccc2n1,-21,-12,22,1,1,5
O=C(Cc1cccs1)NCCc1csc(-c2ccccc2)n1,-4,-19,-12,0,-3,11
Cc1noc(C)c1S(=O)(=O)N(C)C[C@H]1Oc2ccc(NC(=O)Cn3cnnn3)cc2C(=O)N([C@H](C)CO)C[C@@H]1C,-13,-1,-4,0,-4,2
CCCOc1ccc(C(=O)ON=C2CCN(C)CC2)cc1,7,0,5,0,-7,6
COc1ccc(NC(=S)NCCSc2ccc(Cl)cc2)c(OC)c1,24*,-20,-2,0,6,14
CCC(=O)Nc1ccc(/C(C)=N\NS(=O)(=O)c2ccc(C)cc2)cc1,-7,-2,16,0,-1,-2
